Compound activity from PubChem BioAssay.
Sm TGR block: inhibitors of Schistosoma mansoni thioredoxin glutathione reductase; purified TGR, DTNB reduction, TNB absorbance 405 nm; Potency, µM (top dose mostly 114 µM), actives largely listed as inhibitors; hit rate 3% among 360,000; further: nearly all actives have a fitted effect of over 60% in size
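TGR 20 nM + NADPH 100 uM (dispensed conc.), cpd preinc 15 min RT; start with NADPH (500 uM addition) then DTNB (15 mM addition). Kinetic TNB absorbance, 405 nm filter. Four-parameter Hill fit across titration.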
Pf growth 96h: P. falciparum growth inhibition at 96 hours | hit rate 6.9% among 320,000 | Potency, µM (doses to about 28.7 µM), usual class: inhibitors | P. falciparum luciferase reporter growth, 96 h | AID 504834
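Luminescence readout: decreased luciferase signal marks inhibited growth of reporter-expressing P. falciparum in infected red cells (2% hematocrit, 0.05% parasitemia final), exposed to compound two generations (96 h, 37 C, 5% CO2).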
AmpC detergent: blocks E. coli AmpC beta-lactamase in detergent assay; P00811; AmpC hydrolysis of nitrocefin, absorbance 480 nm, 0.01% Triton; hit rate 0.041% among 370,000; Potency, µM (top dose mostly 114 µM), most hits filed as inhibitors; further: nearly all actives have a fitted effect of over 25% in size
Target sequence (P00811 whole entry, looked up): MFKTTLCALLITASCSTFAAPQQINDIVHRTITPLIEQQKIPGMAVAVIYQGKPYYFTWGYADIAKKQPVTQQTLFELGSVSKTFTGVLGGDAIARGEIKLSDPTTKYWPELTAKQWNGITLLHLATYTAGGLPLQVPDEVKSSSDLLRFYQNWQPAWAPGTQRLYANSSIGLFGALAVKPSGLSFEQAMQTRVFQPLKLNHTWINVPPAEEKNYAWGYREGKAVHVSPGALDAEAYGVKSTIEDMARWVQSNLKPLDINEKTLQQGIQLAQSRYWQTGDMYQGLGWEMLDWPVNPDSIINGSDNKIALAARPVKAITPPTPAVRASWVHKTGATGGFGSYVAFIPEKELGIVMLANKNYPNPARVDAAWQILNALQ
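20 mM phosphate pH 7.0 + 0.01% (detergent screen) or 0.0001% Triton X-100; 5.3 nM AmpC reagent; cpd preinc 15 min RT; nitrocefin (800 uM stock) to start; A480 q20 s × 4 min; Activity was normalised to no-enzyme and no-compound control wells.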
Pf growth 48h: P. falciparum growth inhibition at 48 hours (one generation); P. falciparum luciferase growth in erythrocytes, 48 h; Potency, µM (top dose mostly 28.7 µM), actives largely listed as inhibitors; hit rate 5.9% among 310,000
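Read-out is firefly luciferase luminescence from an integrated reporter in P. falciparum, so falling signal marks reduced parasite growth. Infected erythrocytes were at 2% hematocrit and 0.1% parasitemia (final) in Albumax-supplemented RPMI 1640.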
AmpC no deterg: AmpC beta-lactamase inhibition without detergent | Potency, µM (top dose mostly 57.1 µM), most hits filed as inhibitors | AID 485341 | P00811 | hit rate 0.52% among 330,000 | AmpC nitrocefin hydrolysis, absorbance 480 nm, 0.0001% Triton; further: nearly all actives have a fitted effect of over 20% in size
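20 mM phosphate pH 7.0 + 0.01% (detergent screen) or 0.0001% Triton X-100; 5.3 nM AmpC reagent; cpd preinc 15 min RT; nitrocefin (800 uM stock) to start; A480 q20 s × 4 min; Activity was normalised to no-enzyme and no-compound control wells.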
SARS PLpro yeast: blocks SARS-CoV papain-like protease in a yeast assay | hit rate 0.19% among 330,000 | S. cerevisiae expressing SARS-CoV PLpro, growth rescue | AID 485353 | Potency, µM (series often up to 32.9 µM), hits mostly activators; calls by dose curve; further: nearly all actives have a fitted effect of over 55% in size
Numbers stand for hits; [ ] = remark or other dose. The list is not random: actives were taken first. Their share in the collection is about 12%. Unless noted, the call rests on the fitted dose curve; in most records, active means well fitted curve in the direction sought with a large enough effect; inconclusive means small, poorly fitted or top-dose-only effect, or another doubt; inactive means no such curve, though single readings can be large; an effect the other way counts as inactive or inconclusive.

What do the screens show for `CN(/N=C/c1cc(Br)cc(Br)c1O)c1cccc(C(F)(F)F)n1`?
Sm TGR block: inactive; Pf growth 96h: inconclusive; AmpC detergent: inactive; Pf growth 48h: 4.1µM; AmpC no deterg: inactive; SARS PLpro yeast: inactive

Results for CC1CCC(C(C)C)C(OC(=O)C[n+]2cc(-c3ccc(Cl)cc3)n3c2CCCCC3)C1 (configuration not stated) ?
Sm TGR block: inactive; Pf growth 96h: 2.94µM; AmpC detergent: inconclusive; Pf growth 48h: 2.94µM; AmpC no deterg: inactive[11.4 µM]; SARS PLpro yeast: inactive

How did CN(C)c1ccc2c(c1)OC(N)=C(C#N)C2c1cccc(F)c1 (configuration not stated) do in these assays?
Sm TGR block: inactive; Pf growth 96h: inconclusive; AmpC detergent: inactive; Pf growth 48h: 13µM; AmpC no deterg: inactive; SARS PLpro yeast: inactive

What do the screens show for `CCC(=O)NC(=S)NNC(=O)c1ccc(OC)cc1`?
Sm TGR block: inactive; Pf growth 96h: inactive; AmpC detergent: 56.2µM; Pf growth 48h: inconclusive; AmpC no deterg: inactive; SARS PLpro yeast: inactive

What do the screens show for `COc1ccc(S(=O)(=O)NCC(c2ccco2)S(=O)(=O)c2cccs2)cc1F` (configuration not stated)?
Sm TGR block: 0.1µM; AmpC detergent: inactive

What do the screens show for `CC(C)CC(=O)NC(=S)NNC(=O)c1ccc([N+](=O)[O-])cc1`?
Sm TGR block: inactive; Pf growth 96h: inconclusive; AmpC detergent: inactive; Pf growth 48h: inconclusive; AmpC no deterg: inactive; SARS PLpro yeast: inactive

How did CCOC(=O)CSc1nc2ccc(N3CCOCC3)cc2c(=O)n1Cc1ccccc1 do in these assays?
Sm TGR block: inactive; Pf growth 96h: inconclusive; AmpC detergent: inactive; AmpC no deterg: inactive; SARS PLpro yeast: inactive

How did Cc1cc(C)c(NC(=O)COCc2cc(-c3cccs3)on2)c(C)c1 do in these assays?
Sm TGR block: inactive; AmpC detergent: inactive

How did COc1ccc(NC(=O)CN2CCCC2c2cccs2)cc1S(=O)(=O)N1CCCCC1 (configuration not stated) do in these assays?
Sm TGR block: inactive; Pf growth 96h: inconclusive; AmpC detergent: inactive; Pf growth 48h: inconclusive; AmpC no deterg: inactive; SARS PLpro yeast: inactive

How did CCOc1ccc(C(=O)Nc2cccc(-n3cnnn3)c2)cc1OCC do in these assays?
Sm TGR block: inactive; Pf growth 96h: inactive; AmpC detergent: inactive; Pf growth 48h: inconclusive; AmpC no deterg: inactive; SARS PLpro yeast: inactive

How did CCn1c(SCC(=O)c2c[nH]c3ccccc23)nc2cc(S(=O)(=O)N3CCOCC3)ccc21 do in these assays?
Sm TGR block: inactive; Pf growth 96h: 2.33µM; AmpC detergent: inactive; Pf growth 48h: 9.28µM; AmpC no deterg: inactive; SARS PLpro yeast: inactive

How did CC[N+]1(CC)CC2=Cc3c(ccc4ccccc34)C(C)C2C1 (configuration not stated) do in these assays?
Sm TGR block: inactive; Pf growth 96h: 1.5µM; AmpC detergent: inactive; Pf growth 48h: 2.3µM; AmpC no deterg: inactive; SARS PLpro yeast: inactive

What do the screens show for `CCCc1cc(=O)oc2c3c(cc(OCC(=O)N[C@@H](C)C(=O)O)c12)OC(C)(C)CC3`?
Sm TGR block: inactive; Pf growth 96h: inactive; AmpC detergent: inactive; Pf growth 48h: inactive; AmpC no deterg: inactive; SARS PLpro yeast: inactive

Results for CCn1cc(C(=O)N2CCN(c3ccccc3OC)CC2)c(=O)c2cc(S(=O)(=O)N3CCC(C)CC3)ccc21 ?
Sm TGR block: inactive; AmpC detergent: inactive

What do the screens show for `CSc1ncc(C(=O)Nc2cc(C)ccc2C)c(C)n1`?
Sm TGR block: inactive; Pf growth 96h: inconclusive; AmpC detergent: inactive; Pf growth 48h: inactive; AmpC no deterg: inactive; SARS PLpro yeast: inactive

How did O=C(NC1CCCC1)c1ccc2c(=O)n(Cc3ccccc3)c(SCc3ccccc3F)nc2c1 do in these assays?
Sm TGR block: inactive; AmpC detergent: inactive

What do the screens show for `Cn1nc(-c2ccccc2)c(CSc2ccccc2)c1Cl`?
Sm TGR block: inactive; Pf growth 96h: 9.3µM; AmpC detergent: inactive; AmpC no deterg: inactive; SARS PLpro yeast: inactive

What do the screens show for `Cc1ccc2nc(N3CCN(C(=O)c4ccc(F)cc4)CC3)c(C#N)cc2c1`?
Sm TGR block: inactive; Pf growth 96h: inconclusive; AmpC detergent: inconclusive; Pf growth 48h: inactive; AmpC no deterg: inactive; SARS PLpro yeast: inactive

What do the screens show for `CC(C)CNC(=O)C(=O)Nc1cc2c3c(c1)C(C)C(=O)N3CCC2` (configuration not stated)?
Sm TGR block: inactive; Pf growth 96h: 15µM; AmpC detergent: inactive; Pf growth 48h: inactive; AmpC no deterg: inactive; SARS PLpro yeast: inactive

Results for CC1(C)Cc2c(sc(NC(=O)C(C)(C)C)c2C#N)C(C)(C)N1 ?
Sm TGR block: inactive; Pf growth 96h: 3.3µM; AmpC detergent: inconclusive; Pf growth 48h: inconclusive; AmpC no deterg: inactive; SARS PLpro yeast: inactive

What do the screens show for `Cc1ccc(SCCC(=O)NC2CC2)cc1`?
Sm TGR block: inactive; Pf growth 96h: inactive; AmpC detergent: inactive; Pf growth 48h: inactive; AmpC no deterg: inactive; SARS PLpro yeast: inactive

Results for O=C(CNC(=O)c1ccc(Cl)cc1Cl)OCC(=O)N1CCCC1=O ?
Sm TGR block: inactive; Pf growth 96h: inactive; AmpC detergent: inactive; Pf growth 48h: inactive; AmpC no deterg: inactive; SARS PLpro yeast: inactive

What do the screens show for `O=C(CN1CCN(CC(=O)Nc2ccccc2Cl)CC1)NCC1(N2CCOCC2)CCCCC1`?
Sm TGR block: inactive; Pf growth 96h: inconclusive; AmpC detergent: inactive; Pf growth 48h: 10.4µM; AmpC no deterg: inactive; SARS PLpro yeast: inactive

What do the screens show for `S=C(c1cn(CCOc2cccc3ccccc23)c2ccccc12)N1CCCC1`?
Sm TGR block: inactive; Pf growth 96h: inconclusive; AmpC detergent: inconclusive; Pf growth 48h: 13µM; AmpC no deterg: inactive; SARS PLpro yeast: inactive

Results for CC1CCCCN1CC(O)COCc1ccc(Cl)cc1 (configuration not stated) ?
Sm TGR block: inactive; Pf growth 96h: inactive; AmpC detergent: inactive; Pf growth 48h: inactive; AmpC no deterg: inactive; SARS PLpro yeast: inactive

Results for COc1ccc(C(=O)C2CCCN(Cc3c(C)[nH]c4ccccc34)C2)c(OC)c1 (configuration not stated) ?
Sm TGR block: 35µM; Pf growth 96h: inconclusive; AmpC detergent: inactive; Pf growth 48h: inconclusive; AmpC no deterg: inactive; SARS PLpro yeast: inactive

Results for Cc1ccc(C)n1-c1ccc(C(=O)Nc2ccccc2)cc1 ?
Sm TGR block: 25.1µM; Pf growth 96h: inconclusive; AmpC detergent: inactive; Pf growth 48h: inconclusive; AmpC no deterg: inactive; SARS PLpro yeast: inactive

Results for Cc1cc(C)nc(N/N=C/C(Cl)=C/c2ccccc2)n1 ?
Sm TGR block: inactive; Pf growth 96h: 3.7µM; AmpC detergent: inactive; AmpC no deterg: inactive; SARS PLpro yeast: inactive
